From PubChem BioAssay
Most compounds without a hit are left out; they make up all but 2.7% or so of the library.
IP6K1 inhibitor – IP6K1 kinase inhibition. Q92551. IP6K1 kinase, ADP-Glo luminescence, 2 h; active compounds read low. activity change, % (series mostly up to about 58 µM). 140,000 compounds, 0.81% hits; in the data active = activity change below about -25%
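ADP-Glo luminescence measures ADP made by human IP6K1 during a 2 h RT reaction with ATP/IP6 (mix at 1.3 mM/130 uM); top library doses 57.5 and 19.1 uM final.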
KDM5B inh – blocks human KDM5B histone demethylase activity; 220,000 compounds, 2.6% hits; Potency, µM (top dose mostly 57.7 µM), most hits filed as inhibitors; KDM5B demethylase, FDH-coupled NADH fluorescence (FDH is formaldehyde dehydrogenase); also: nearly all actives have a fitted effect of over 70% in size
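Inhibition is measured as reduced NADH fluorescence generation from FDH coupling to formaldehyde release. Truncated KDM5BΔAP at 200 nM final acts on H3K4me3 peptide (12.5 µM in substrate mix) in pH 7.5 HEPES buffer with Tween-20, 30 min, room temperature.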
IP6K1 inh cnf – confirmation of human IP6K1 inhibitors; shares compounds with IP6K1 inhibitor; recombinant IP6K1 kinase, ADP-Glo luminescence, 2 h; Potency, µM (series often up to 49 µM), hits mostly inhibitors; 1,200 compounds, 13% hits; also: nearly all actives have a fitted effect of over 65% in size
A number is an active result; - = inactive; ? = inconclusive; . = not tested or not shown. Unless noted, calls follow the shape of the dose curve; as a rule, active = well fitted inhibition curve with a large enough effect; inconclusive = small, poorly fitted or top-dose-only effect; inactive = no such curve, though single readings can be large or run the other way.

SMILES	IP6K1 inhibitor	KDM5B inh	IP6K1 inh cnf
CCOc1ccc(C(O)Cn2ccn3nc(-c4ccccc4C)cc3c2=O)cc1 (stereo not given)	-	?	.
CC1=C(C(=O)OC2CCCCCC2)C(c2c(Cl)cccc2Cl)CC(=O)N1 (stereo not given)	-	-	.
CC(=O)Nc1ccc(Nc2ncnc3c2cnn3C)cc1	-	-	.
O=C(Nc1ccc(Cl)cc1)N1CCCC(c2nn(-c3ccccn3)c(=O)[nH]2)C1 (stereo not given)	-	.	.
CN(C)[C@H]1CCCCN(C(=O)c2cnc3ccccn3c2=O)C1	-34.5	31.6µM	-
COc1ccc(-c2nc(C)nc3c2CN(C(=O)c2ccccc2)CC3)cc1	-	?	.
O=C1Nc2ccc(I)cc2/C1=C/c1cc(Br)c(O)c(Br)c1	.	.	2.91µM
NC(=O)c1cc(S(=O)(=O)N2CCN(c3ccc(F)cc3)CC2)cs1	-	-	.
COC(=O)C1=C(C)NC(COC(N)=O)=C(C(=O)OC(C)C)C1c1cccc(Cl)c1Cl (stereo not given)	-	.	.
Cc1cccc(N2CCN(S(=O)(=O)c3csc(C(N)=O)c3)CC2)c1C	-42.3	-	7.31µM
CCCN(C(=O)Cn1ncc2c([nH]c3ccccc32)c1=O)c1ccc(F)cc1	-37.4	-	-
Cc1ccccc1Nc1nc(N)c(C(=O)c2ccccc2Cl)s1	-51.7	-	3.26µM
Cc1ccc(-c2noc([C@@H]3Cc4nc[nH]c4CN3CC3CCCCC3)n2)cc1	-	?	.
O=C(Nc1cc2cc[nH]c2cn1)c1ccccc1	-28.1	.	?
Cc1cc2oc(=O)cc(CN3CCN(c4ccccc4O)CC3)c2cc1Cl	.	-	.
O=C(NCc1cccc(F)c1)C1CCCCN1Cc1ccc(-c2ccsc2)cc1 (stereo not given)	-	.	.
O=C(NCCc1ccccn1)c1ccnc(-c2nnc3ccc(Nc4ccccc4)nn23)c1	-36.9	?	?
O=C(NCCCn1cccn1)c1ccccc1OC1CCN(Cc2ccccn2)CC1	-	-	.
Cc1cc(NC(=O)c2cc3n(n2)CC(c2ccc(Cl)cc2)OC3)ccc1F (stereo not given)	-	?	.
COc1cc(C(=O)Nc2c(NCc3ccccc3)c3ccccc3oc2=O)cc(OC)c1OC	.	-	.
CC(=O)c1cccc(Nc2ncnc3c2cnn3C)c1	-38	-	?
Nc1nnc(SCC(=O)Nc2ccccc2)s1	-	?	.
CC(C)CN1C(=O)c2ccccc2C(C(=O)Nc2ccccn2)C12CCCC2 (stereo not given)	-	-	.
Cc1ccc(C(=O)c2cccc(C(=O)c3ccc(C)c(C)c3)c2)cc1C	.	-	.
CCN1CC2(CCN(C(=O)c3cnc4c(O)cccn4c3=O)CC2)OC1=O	-26.5	31.6µM	-
SMILES	IP6K1 inhibitor	KDM5B inh	IP6K1 inh cnf
CC1=C(C(=O)OC2CCCCC2)C(c2ccc([N+](=O)[O-])cc2)C2=C(CC(C)(C)CC2=O)N1 (stereo not given)	-36.2	.	-
O=C(c1nc(-c2ccc(Cl)nc2)c2cnccn12)N1CCN(c2ncccn2)CC1	-	?	.
CCOCCCNc1oc(/C=C/c2cccc(OC)c2)nc1C#N	.	-	.
O=C(Nc1ccc2c(N3CCCC3)ncnc2c1)c1ccc(Br)cc1	-	?	.
CCn1cc(-c2ccc(C)cc2)cc1C(=O)N1CCC(C)CC1	-29.9	-	?
COc1cccc(NC(=O)c2cnc(SCC(=O)N3CCCc4ccccc43)n(C)c2=O)c1	-27	-	-
Cc1nnc(-c2cc(C(=O)Nc3cccnc3)ccn2)n1CCc1ccccc1	-	-	.
CC(C)[C@H](NC(=O)C12CC3CC(CC(C3)C1)C2)C(=O)O	.	-	.
O=C(c1ccncc1)N1CC2CCC(C1)N2Cc1ccc(-c2ccsc2)cc1	-	-	.
COc1ccc(Cn2nccc2NC(=O)c2cc(=O)c3cc(Cl)ccc3o2)cc1	.	-	.
O=C1c2c(O)ccc(O)c2C(=O)c2c(NCCNCCO)ccc(NCCNCCO)c21	-39.2	.	?
COc1cccc2c1cc1c(=O)n(CC(=O)N3CCN(c4cccc(C)c4C)CC3)nc(C)n12	-25.8	?	-
CCOC(=O)C1CCN(C(=O)Cn2nc(C)n3c(cc4cc(C)ccc43)c2=O)CC1	-35.4	?	-
O=C(Nc1cc(-c2cccnc2)nn1-c1ccccc1)c1ccc(Cl)cc1	-	.	.
O=C(NCCCc1ccccc1)c1n[nH]c2c1CN(C(=O)c1ccc(F)c(F)c1)CC2	-	.	.
CC(=O)Nc1ccc(-c2c(C(C)C)nn(-c3cccc(F)c3)c2OC(C)=O)cc1	-	-	.
CCn1nc(C)c(CNC(=O)Nc2ccc(C)cc2C)c1C	.	-	.
CC(=O)c1ccc(NC(=O)CSc2nnc(N)s2)cc1	-30.6	-	-
COCCN1CCCCCC(O)c2cc(C(=O)NCC3CC3)ccc21 (stereo not given)	-	?	.
